# Reference: PubChem BioAssay (NCATS)
# Several values for one entry are separate records, joined by “and”; a condition that tells them apart may be missing. Equal entries are not always repeated. Results filed as inconclusive are left out. Where a call stands in place of a potency, no number is given. Values without a mark were called inactive. Activity calls are given as the source filed them. Calls come from the whole dose curve; as a rule, active = well fitted curve in the direction sought with a large enough effect; inconclusive = small, poorly fitted or top-dose-only effect, or another doubt; inactive = no such curve, though single readings can be large; an effect the other way counts as inactive or inconclusive.
# Key:
# [1] = target: Cellular tumor antigen p53 (Homo sapiens) (UniProt P04637); assay: Primary qHTS for small molecule compounds that upregulate eGFP-tagged delta133p53alpha (in N-terminal) cells. (AID 2060322); details: NCI-H358 eGFP-delta133p53alpha fluorescence, 24 h; activation: active compounds read high; note: nearly all actives have a fitted effect of over 75% in size; note: potency is the fitted concentration of half-maximal effect;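 for activation: cells pre-induced with doxycycline then dosed without doxycycline; series mostly up to about 56 µM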
# Procedure, shortened: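 NCI-H358 cells pre-induced 24 h with 10 ng/ml doxycycline for eGFP-delta133p53alpha, plated dox-free and exposed 24 h at 37C to titrated compounds. Fixed, Hoechst-stained; gated GFP peak intensity by laser scanning cytometry, normalized to DMSO (0%) and 57.5 uM 5-azacytidine (100%).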
# [2] = target: Aldehyde dehydrogenase, mitochondrial (Homo sapiens) (UniProt P05091); assay: qHTS for Inhibitors of the Aldehyde Dehydrogenase Family (ALDH2) Primary screen (AID 2061308); note: nearly all actives have a fitted effect of over 55% in size
# [3] = target: Retinaldehyde dehydrogenase 3 (Homo sapiens) (UniProt P47895); assay: qHTS for Inhibitors of the Aldehyde Dehydrogenase Family (ALDH1A3) Primary screen (AID 2061315)
# [4] = BET inhibitor-based combinations targeting novel dependencies in MECOM-rearranged (r) AML: OCI-AML3 cell line (AID 2202232); details: Potency: OCI-AML3 viability; note: nearly all actives have a fitted effect of over 35% in size; note: potency is the fitted concentration of half-maximal effect
# Procedure, shortened: (§1)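 A 48 hr incubation preceded viability reading by CellTiter-Glo, with 15 min room-temperature development. Dose series had 11 points; normalization used DMSO and empty wells; AUC was computed and mean-centered per line as Z-AUC.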
# [5] = BET inhibitor-based combinations targeting novel dependencies in MECOM-rearranged (r) AML: MV-4-11 cell line (AID 2202233); note: nearly all actives have a fitted effect of over 45% in size; note: potency is the fitted concentration of half-maximal effect
# Procedure, shortened: (§2)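 Each compound is tested in an 11-point concentration series against 500 seeded cells/well for 48 hr. The luminescent viability signal is normalized to DMSO and blank wells, then reduced to AUC and a cell-line-centred Z-AUC.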
# [6] = BET inhibitor-based combinations targeting novel dependencies in MECOM-rearranged (r) AML: HNT-34 cell line (AID 2202234); note: nearly all actives have a fitted effect of over 35% in size; note: potency is the fitted concentration of half-maximal effect
# Procedure, shortened: as §2
# [7] = BET inhibitor-based combinations targeting novel dependencies in MECOM-rearranged (r) AML: AML-191 cell line (AID 2202236; note: nearly all actives have a fitted effect of over 35% in size; note: potency is the fitted concentration of half-maximal effect)
# Procedure, shortened: as §1
# [8] = BET inhibitor-based combinations targeting novel dependencies in MECOM-rearranged (r) AML: AML-194 cell line (AID 2202237; note: nearly all actives have a fitted effect of over 40% in size; note: potency is the fitted concentration of half-maximal effect)
# Procedure, shortened: as §1
# [9] = BET inhibitor-based combinations targeting novel dependencies in MECOM-rearranged (r) AML: UCSD-AML1 cell line (AID 2202235); note: nearly all actives have a fitted effect of over 40% in size; note: potency is the fitted concentration of half-maximal effect
# Procedure, shortened: as §2
# Cellular tumor antigen p53 (Homo sapiens), sequence (P04637 whole entry, looked up): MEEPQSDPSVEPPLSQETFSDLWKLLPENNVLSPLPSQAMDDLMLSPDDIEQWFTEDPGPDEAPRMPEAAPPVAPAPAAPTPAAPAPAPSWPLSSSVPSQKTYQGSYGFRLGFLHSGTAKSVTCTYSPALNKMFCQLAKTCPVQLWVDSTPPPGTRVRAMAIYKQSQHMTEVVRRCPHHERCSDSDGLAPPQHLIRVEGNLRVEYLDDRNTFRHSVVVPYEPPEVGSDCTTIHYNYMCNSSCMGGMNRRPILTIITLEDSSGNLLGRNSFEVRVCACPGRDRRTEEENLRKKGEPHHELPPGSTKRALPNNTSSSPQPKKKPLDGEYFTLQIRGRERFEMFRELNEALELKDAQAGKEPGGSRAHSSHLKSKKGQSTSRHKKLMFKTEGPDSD
compound,measurement,setting,value
CC(C)c1cc(CNc2nc(Nc3cc(C4CC4)[nH]n3)cc(N3CCN(C)CC3)n2)on1,Potency,[1],4.26 µM (active)
same,Potency,[2],inactive
same,Potency,[3],inactive
same,Potency,[4],4.68 µM (active)
same,Potency,[5],0.0742 µM (active)
same,Potency,[6],0.0934 µM (active)
same,Potency,[7],0.0833 µM (active)
same,Potency,[8],0.0934 µM (active)
Cc1cnc(CNC(=O)c2c(=O)c3ccc(N4CCCN(C)CC4)nc3n3c2sc2ccccc23)cn1,activation,[1],18.9% and -1.79%
same,"activity change, negative = inhibition",[2],8.69% [at 11.2 µM]
same,"activity change, negative = inhibition",[3],2.3% [at 11.2 µM]
same,Potency,[5],1.08 µM (active)
Nc1cccc(S(=O)(=O)N2CCCN(S(=O)(=O)c3ccc4c(c3)OCCO4)CC2)c1,activation,[1],17.7%
same,Potency,[2],inactive
same,Potency,[3],inactive
same,Potency,[4],inactive
same,Potency,[5],inactive
same,Potency,[8],inactive
COc1cc(Nc2ncc3c(n2)-c2ccc(Cl)cc2C(c2c(F)cccc2OC)=NC3)ccc1C(=O)O,activation,[1],85.9%
same,Potency,[2],inactive
same,Potency,[3],inactive
same,Potency,[5],0.0833 µM (active)
O=C(NC1CCOCC1)c1ccc(-c2cc(-c3cn[nH]c3-c3ccccn3)ccn2)cc1,activation,[1],37.2% and 4.46%
same,Potency,[2],inactive
same,Potency,[3],inactive
same,Potency,[4],inactive
same,Potency,[9],inactive
same,Potency,[7],inactive
same,Potency,[8],inactive
Nc1nccc(Oc2ccc(NC(=O)c3c[nH]cc(-c4ccc(F)cc4)c3=O)cc2F)c1Cl,Potency,[1],43.2 µM (active) and 30.1 µM (active)
same,Potency,[2],inactive
same,Potency,[3],inactive
same,Potency,[4],20.9 µM (active)
same,Potency,[5],0.0372 µM (active)
same,Potency,[6],18.6 µM (active)
same,Potency,[7],9.34 µM (active)
CCN1CCC(n2cc(CNc3cc(Cl)c4ncc(C#N)c(Nc5ccc(F)c(Cl)c5)c4c3)nn2)CC1,Potency,[1],16.9 µM (active)
same,Potency,[2],inactive
same,Potency,[3],inactive
same,Potency,[4],16.6 µM (active)
same,Potency,[5],20.9 µM (active)
same,Potency,[9],inactive
Cc1nc2ccc(-n3ncc(C(=O)c4cc5ccccc5[nH]4)c3N)cc2[nH]1,activation,[1],1.79%
same,Potency,[2],inactive
same,Potency,[3],inactive
same,Potency,[5],6.61 µM (active)
same,Potency,[8],16.6 µM (active)
NS(=O)(=O)c1ccc(Nc2nc(OCC3CCCCC3)c3[nH]cnc3n2)cc1,activation,[1],-24.8%
same,Potency,[2],inactive
same,Potency,[3],inactive
same,Potency,[5],3.32 µM (active)
same,Potency,[9],10.5 µM (active)
CN(C)CC(=O)N1CCC(c2ccc(NC(=O)c3ncc(C#N)[nH]3)c(C3=CCCCC3)c2)CC1,activation,[1],-0.715%
same,Potency,[2],inactive
same,Potency,[3],inactive
same,Potency,[5],0.148 µM (active)
same,Potency,[6],10.5 µM (active)
same,Potency,[9],5.25 µM (active)
CCn1c(=O)c(-c2ccn[nH]2)cc2c(C)nc(N)nc21,activation,[1],4.46%
same,Potency,[2],inactive
same,Potency,[3],inactive
same,Potency,[5],5.25 µM (active)
same,Potency,[9],0.59 µM (active)
NC(=O)c1ccc2nc(-c3ccc(Oc4ccc(Cl)cc4)cc3)[nH]c2c1,activation,[1],-21.2% and -4.33%
same,Potency,[2],inactive
same,Potency,[3],inactive
same,Potency,[6],16.6 µM (active)
same,Potency,[9],inactive
same,Potency,[7],inactive
same,Potency,[8],inactive
CC(C)(O)CNc1nc(Nc2ccnc(C(F)(F)F)c2)nc(-c2cccc(C(F)(F)F)n2)n1,activation,[1],-5% and -21.6%
same,Potency,[2],inactive
same,Potency,[3],inactive
same,Potency,[5],20.9 µM (active)
same,Potency,[9],inactive
CN(C)CCCNC(=O)c1ccc(-c2cc(O)c3ncccc3c2)cc1,activation,[1],-8.46% and -17.9%
same,Potency,[2],inactive
same,Potency,[3],inactive
same,Potency,[9],18.6 µM (active)
CC(O)c1cc(C(=O)N[C@@H](C)Cn2ccc(-c3ccc(C#N)c(Cl)c3)n2)n[nH]1 (stereo not given in full),activation,[1],1%
same,Potency,[2],inactive
same,Potency,[3],inactive
same,Potency,[5],inactive
same,Potency,[9],inactive
same,Potency,[7],16.6 µM (active)
same,Potency,[8],inactive
CC1CCC(C(=O)N(c2cc(C#CC(C)(C)C)sc2C(=O)O)C2CCC(O)CC2)CC1 (stereo not given),activation,[1],-32.4% and -8.93%
same,Potency,[2],inactive
same,Potency,[3],inactive
same,Potency,[5],20.9 µM (active)
same,Potency,[7],18.6 µM (active)
Cc1cc(SCc2sc(-c3ccc(C(F)(F)F)cc3)nc2C)ccc1OCC(=O)O,activation,[1],-4.33%
same,Potency,[2],inactive
same,Potency,[3],inactive
same,Potency,[5],inactive
same,Potency,[6],inactive
same,Potency,[9],inactive
same,Potency,[7],inactive
same,Potency,[8],inactive
COc1c(Cl)cc2c([nH]c3cnccc32)c1NC(=O)c1cccnc1C,activation,[1],16.3%
same,Potency,[2],inactive
same,Potency,[3],inactive
same,Potency,[7],20.9 µM (active)
same,Potency,[8],23.5 µM (active)
Nc1ccn([C@@H]2C(F)=C(CO)[C@@H](O)[C@H]2O)c(=O)n1,activation,[1],0.893% and -30.2%
same,Potency,[2],inactive
same,Potency,[3],inactive
same,Potency,[5],0.235 µM (active)
same,Potency,[9],0.662 µM (active)
CS(=O)(=O)N1CCN(Cc2cc3nc(-c4cccc5[nH]ncc45)nc(N4CCOCC4)c3s2)CC1,activation,[1],-25.9%
same,Potency,[2],inactive
same,Potency,[3],inactive
same,Potency,[5],2.09 µM (active)
same,Potency,[9],0.468 µM (active)
CS(=O)(=O)c1ccc(-c2cnc(N)c(C(=O)Nc3ccccc3)n2)cc1,activation,[1],-13%
same,Potency,[2],inactive
same,Potency,[3],inactive
same,Potency,[5],7.42 µM (active)
same,Potency,[7],4.68 µM (active)
same,Potency,[8],5.9 µM (active)
